Screens (PubChem)
A selection: hits, their analogues and other compounds. The true share with any hit is near 4.9%.
Calb FLC = C. albicans growth modulation with fluconazole; C. albicans CaCi-2 (fluconazole-resistant clinical isolate) + fluconazole, Alamar Blue growth, 48 h; growth inhibition, % (test concentration not listed); 300,000 compounds, 0.57% hits;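 active = growth inhibition above about 58% in most replicates, limit read from the data, passing the limit was not always enough; inconclusive = exactly half the replicates above a set limit; inactive = most replicates below a set limit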;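 note: all wells also contain fluconazole at 8 µg/ml as a sub-toxic cotreatment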
Beta cell apopt = blocks beta cell apoptosis; INS-1E cytokine-induced death, ATP luminescence, 48 h; percent of positive-control rescue, neutral wells zero; protection from apoptosis, % (no concentration beside the values); AID 435005; 300,000 compounds, 0.8% hits;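 active = Every replicate reaches about 75%, or at least half do and their mean reaches it too, limit read from the data; inconclusive = At least half of replicates reach the limit but their mean does not; inactive = Under half of replicates reach the limit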;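 note: higher means more ATP so stronger rescue from cytokine killing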
CSC inhib = cancer stem cell inhibition; inhibition, % at 7.5 µM; 300,000 compounds, 1.1% hits; cancer stem cell-like cells viability, luminescence; in the data active = inhibition above about 75%; inconclusive = no clear call, values can overlap the other calls; tested in HMLE shEcad cells
PP1 counter = blocks human PP1-alpha phosphatase, a PP5 counter-screen | P62136 | purified PP1alpha, OMFP fluorescence | inhibition, % at 6.7 µM | 320,000 compounds, 0.9% hits;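 active = inhibition above the mean inhibition of all tested compounds plus 3 SD, computed separately for each screening campaign, cut at about 15% in these data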
Target sequence (P62136 whole entry, looked up): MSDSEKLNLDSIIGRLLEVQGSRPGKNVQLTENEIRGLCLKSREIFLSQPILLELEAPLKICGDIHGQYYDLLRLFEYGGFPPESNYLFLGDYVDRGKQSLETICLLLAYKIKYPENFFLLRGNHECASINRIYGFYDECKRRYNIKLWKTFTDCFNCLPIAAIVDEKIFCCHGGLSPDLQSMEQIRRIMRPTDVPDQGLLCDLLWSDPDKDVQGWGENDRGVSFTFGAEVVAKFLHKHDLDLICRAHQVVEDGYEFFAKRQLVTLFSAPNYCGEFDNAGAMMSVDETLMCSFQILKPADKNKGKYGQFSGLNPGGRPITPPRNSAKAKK
Mdm2 MdmX PPI = disrupts the human Mdm2-MdmX interaction | 330,000 compounds, 3% hits | SaOS-2 split-luciferase Mdm2/MdmX complementation, luminescence | inhibition, % at 8 µM;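 active = inhibition of at least 50% at 8 µM in the primary screen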
PP5 primary = blocks human protein phosphatase 5 activity; 320,000 compounds, 0.18% hits; inhibition, % at 6.7 µM; AID 1987; P53041; purified PP5c, OMFP substrate fluorescence;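 active = inhibition above the campaign's mean inhibition across all tested compounds plus 3 SD, cut at about 9.5% in these data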
Mdm2 MdmX conf = confirmation of human Mdm2/MdmX interaction inhibitors; Mdm2-MdmX binding, luminescent assay; shares compounds with Mdm2 MdmX PPI; AID 489028; 10,000 compounds, 55% hits; inhibition, % at 8 µM; in the data active = inhibition above about 40%
Full FLuc ctr = inhibits full-length luciferase, flagging false Mdm2/MdmX hits; shares compounds with Mdm2 MdmX PPI; SaOS-2 full-length luciferase counterscreen, luminescence; AID 504607; 6,200 compounds, 77% hits; inhibition, % at 8 µM;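 active = mean inhibition at 8 µM reaching about 37%, which flags the compound as non-specific, limit read from the data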;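 note: p53-null SaOS-2 cells with luciferase driven by a doxycycline-inducible promoter; compound on cells about two nights before reading with doxycycline added after day one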
Large screens that a line does not name were inactive (follow-up assays come after a bar, where shown).

COC(OC)c1ccc(C#N)c(=O)[nH]1	none
CC(=O)Nc1ccc(S(=O)(=O)Oc2ccc3c(c2)C(C)=CC(C)(C)N3)cc1	Mdm2 MdmX PPI 98 | Mdm2 MdmX conf 79 | Full FLuc ctr inactive
CCC1CCc2c(sc3nc(SCC(=O)NCc4ccco4)n(-c4ccccc4)c(=O)c23)C1 (stereo not drawn)	Mdm2 MdmX PPI 55 | Mdm2 MdmX conf inactive
Cc1cnc(NC(=O)c2cc(S(=O)(=O)N(C)C)ccc2N2CCCC2)s1	Mdm2 MdmX PPI 53 (no result: Calb FLC, PP1 counter, PP5 primary) | Mdm2 MdmX conf inactive | Full FLuc ctr 50
CCOc1cc(S(=O)(=O)NCc2ccc(OC)cc2)c(OCC)cc1-n1cnnn1	Mdm2 MdmX PPI 51 (no result: CSC inhib) | Mdm2 MdmX conf 45 | Full FLuc ctr 86
Cc1cc(C(=O)NNc2ccc(C)c(C)c2)no1	none
CCN(CC)c1ccc2c(Cl)c(Br)c(=O)oc2c1	CSC inhib inconclusive, Mdm2 MdmX PPI 100.4 | Mdm2 MdmX conf 43.9 | Full FLuc ctr inactive
C/C(=N\NC(=O)c1cccc(F)c1)c1ccc(Br)s1	Mdm2 MdmX PPI 72 | Mdm2 MdmX conf 49 | Full FLuc ctr 44
CCN1CCN(C(=O)c2cc(-c3ccc(Cl)s3)nc3ccccc23)CC1	none (no result: Beta cell apopt, CSC inhib, PP1 counter, PP5 primary)
COc1ccccc1-c1cc(C(F)(F)F)nc(S(=O)(=O)CCCC(=O)O)n1	none
CCCCCc1c2c(cc(O)c1C(=O)O)OC(=O)c1cc(C(=O)CCCC)c(OC)cc1O2	none (no result: Calb FLC, Beta cell apopt, CSC inhib, PP1 counter, PP5 primary)
CC1(C)Cc2c(sc3nc(=S)[nH]c(N)c23)CO1	none
O=C(COC(=O)c1cc([N+](=O)[O-])ccc1N1CCOCC1)Nc1ccc(Cl)cn1	CSC inhib 86, Mdm2 MdmX PPI 76 | Mdm2 MdmX conf 58 | Full FLuc ctr 68
COc1ccc(N(Cc2ccccc2)S(=O)(=O)c2cccc(C(=O)Nc3ccccn3)c2)cc1	Mdm2 MdmX PPI 57.2 (no result: Calb FLC, CSC inhib) | Mdm2 MdmX conf inactive
Cc1cccc(N2CCN(C(=O)c3ccc4[nH]c(C)c(C)c4c3)CC2)c1C	Mdm2 MdmX PPI 60 (no result: Calb FLC, PP1 counter, PP5 primary) | Mdm2 MdmX conf 58 | Full FLuc ctr 71
COc1ccc(-c2cc(-c3ccc(O)cc3)nc(N)c2C#N)cc1OC	Mdm2 MdmX PPI 59 | Mdm2 MdmX conf 42 | Full FLuc ctr 100
CC(C)CCN1CC(=O)N2[C@@H](Cc3c([nH]c4ccccc34)C2(C)C)C1=O	none (no result: PP1 counter, PP5 primary)
Cc1cccc(Oc2sc(C(=O)c3ccccc3)c(N)c2C#N)c1	Mdm2 MdmX PPI 58 | Mdm2 MdmX conf inactive | Full FLuc ctr 42
CCc1cccc2c1Sc1ccccc1CC2N1CCNCC1 (stereo not drawn)	CSC inhib 79, Mdm2 MdmX PPI 71 (no result: Beta cell apopt) | Mdm2 MdmX conf inactive
O=C(CCC1CCCCC1)NCCN1C2=NC[C@H](Cc3ccccc3)N2C[C@H]1Cc1ccc(O)cc1	none
Cc1ccccc1CS(=O)(=O)c1nnc([C@H](Cc2ccccc2)NC(=O)OC(C)(C)C)o1	Beta cell apopt 93, CSC inhib 99, Mdm2 MdmX PPI 100 | Mdm2 MdmX conf 53 | Full FLuc ctr inactive
CC1CC(C)CN(CCCNC(=O)C2CCN(c3ncnc4c3sc3cccc(F)c34)CC2)C1 (stereo not drawn)	Mdm2 MdmX PPI 55.8 | Mdm2 MdmX conf inactive | Full FLuc ctr 64.1
CCOC(=O)/C=c1\s/c(=C\c2ccc3cc(OC)ccc3c2)c(=O)n1CC(=O)NCc1ccc2c(c1)OCO2	Mdm2 MdmX PPI 79 | Mdm2 MdmX conf inactive
COCCN(CC(=O)Nc1cccc(C)c1C)C(=O)c1ccc2ccccc2n1	none (no result: Calb FLC, Beta cell apopt, CSC inhib)
CCCCCC[N+](C)(C)CCSSCC[N+](C)(C)CCCCCC	none
CN1CCN(c2ccc(Cl)cc2NC(=O)/C=C/c2ccc(F)cc2)CC1	Mdm2 MdmX PPI 52 | Mdm2 MdmX conf inactive
CC1CCc2cc(F)ccc2N1C(=O)CSc1nnc2c(n1)[nH]c1ccc(F)cc12 (stereo not drawn)	Mdm2 MdmX PPI 84 | Mdm2 MdmX conf inactive
C=CCNC(=O)C1CC(=O)N(c2ccc(OCC(=O)Nc3cccc(OC)c3)cc2)C1 (stereo not drawn)	none
COc1ccc(COc2ccsc2C(=O)Nc2ccc(Cl)c(Cl)c2)cc1	Mdm2 MdmX PPI 76 | Mdm2 MdmX conf inactive
COc1ccc(OC)c(Nc2nc(N)c([N+](=O)[O-])c(NCc3ccccc3)n2)c1	Mdm2 MdmX PPI 85 | Mdm2 MdmX conf inactive
Nc1nonc1-n1nnc(C(=O)N/N=C/c2cccc(O)c2)c1CN1CCCC1	none (no result: PP1 counter, PP5 primary)
Cc1cccc(N(CC(=O)NC2CCCCC2)C(=O)CCCC(=O)Nc2ccccn2)c1C	none
Cc1ccc(Cn2c(=N)c(C(=O)NC3CCCC3)cc3c(=O)n4ccccc4nc32)cc1	Mdm2 MdmX PPI 50.2 | Mdm2 MdmX conf inactive
CN(C)CCCN(C(=O)c1ccc(Cl)s1)c1nc2cc3c(cc2s1)OCO3	none
Cc1nnc(NC(=O)CSc2nc(C(C)C)nc3ccccc23)s1	Mdm2 MdmX PPI 76 | Mdm2 MdmX conf 63 | Full FLuc ctr 44
CCCCOc1ccc(-c2c(C#N)c(N)nc(SCC(N)=O)c2C#N)cc1	Mdm2 MdmX PPI 54.7 | Mdm2 MdmX conf inactive
COc1cccc(C2NC(=S)NC(C)=C2C(=O)c2ccccc2)c1OC (stereo not drawn)	Mdm2 MdmX PPI 51.0 | Mdm2 MdmX conf 49.1 | Full FLuc ctr 78.0
CCOc1ccc(N=NC2C(=O)N(C(N)=S)N=C2C)cc1 (stereo not drawn)	none
Cc1nn(Cc2c(Cl)cccc2Cl)c(C)c1NC(=O)c1cc(C(C)C)on1	Mdm2 MdmX PPI 79 | Mdm2 MdmX conf 62 | Full FLuc ctr 54
O=C(O)C/C=C(/NC(=O)OCc1ccccc1)C(=O)OCc1ccccc1	none
CCc1cc(C(=O)N2CCCC(C(=O)c3ccc(C(F)(F)F)cc3)C2)n(C)n1 (stereo not drawn)	none (no result: Beta cell apopt, CSC inhib, PP1 counter, PP5 primary)
Cc1ccc(-n2cc(CNCCCn3ccnc3C)c(-c3ccc(F)cc3)n2)cc1	Mdm2 MdmX PPI 73 | Mdm2 MdmX conf inactive
C#CCn1cc(C=C2C(=O)c3ccccc3C2=O)c2ccccc21	none (no result: Beta cell apopt, CSC inhib, PP1 counter, Mdm2 MdmX PPI, PP5 primary)
Cc1ccnc(N(C(=O)Nc2ccccc2)C2=NCC(C)(C)S2)c1	none
O=C1C=C(N2CCOCC2)CCC1	none
CCOC(=O)N1CCC(NC(=O)c2cc(C(=O)Nc3ccc(OC)c(OC)c3)ccc2CO)CC1	none
Cc1cc(C)c2ccc(NN)nc2c1O	Mdm2 MdmX PPI 59 | Mdm2 MdmX conf 41 | Full FLuc ctr 47
O=C(Nc1ccc(Cl)cc1)Nc1nnc(CSCc2ccc(Cl)cc2)s1	Beta cell apopt inconclusive, Mdm2 MdmX PPI 98 | Mdm2 MdmX conf inactive
